Reference: the supplement of paper PMC11732987, “Enantioselective OTUD7B fragment discovery through chemoproteomics screening and high-throughput optimisation” (Communications Chemistry, 2025)
Values without a mark were called inactive.

Experiments:
Experiment in all cases: log2 ratio of Biotin-Ahx-Ub-VS probe labelling (fragment/DMSO); higher = less target engagement (more negative = stronger competition), active = hit call of the paper (q ≤ 0.05, log2 ratio ≤ -1)
Details in all cases: compound concentration: 200 uM; treatment time: 3 h
[1] = biological target: T1, USP19 (UniProt O94966)
T1 sequence (whole entry): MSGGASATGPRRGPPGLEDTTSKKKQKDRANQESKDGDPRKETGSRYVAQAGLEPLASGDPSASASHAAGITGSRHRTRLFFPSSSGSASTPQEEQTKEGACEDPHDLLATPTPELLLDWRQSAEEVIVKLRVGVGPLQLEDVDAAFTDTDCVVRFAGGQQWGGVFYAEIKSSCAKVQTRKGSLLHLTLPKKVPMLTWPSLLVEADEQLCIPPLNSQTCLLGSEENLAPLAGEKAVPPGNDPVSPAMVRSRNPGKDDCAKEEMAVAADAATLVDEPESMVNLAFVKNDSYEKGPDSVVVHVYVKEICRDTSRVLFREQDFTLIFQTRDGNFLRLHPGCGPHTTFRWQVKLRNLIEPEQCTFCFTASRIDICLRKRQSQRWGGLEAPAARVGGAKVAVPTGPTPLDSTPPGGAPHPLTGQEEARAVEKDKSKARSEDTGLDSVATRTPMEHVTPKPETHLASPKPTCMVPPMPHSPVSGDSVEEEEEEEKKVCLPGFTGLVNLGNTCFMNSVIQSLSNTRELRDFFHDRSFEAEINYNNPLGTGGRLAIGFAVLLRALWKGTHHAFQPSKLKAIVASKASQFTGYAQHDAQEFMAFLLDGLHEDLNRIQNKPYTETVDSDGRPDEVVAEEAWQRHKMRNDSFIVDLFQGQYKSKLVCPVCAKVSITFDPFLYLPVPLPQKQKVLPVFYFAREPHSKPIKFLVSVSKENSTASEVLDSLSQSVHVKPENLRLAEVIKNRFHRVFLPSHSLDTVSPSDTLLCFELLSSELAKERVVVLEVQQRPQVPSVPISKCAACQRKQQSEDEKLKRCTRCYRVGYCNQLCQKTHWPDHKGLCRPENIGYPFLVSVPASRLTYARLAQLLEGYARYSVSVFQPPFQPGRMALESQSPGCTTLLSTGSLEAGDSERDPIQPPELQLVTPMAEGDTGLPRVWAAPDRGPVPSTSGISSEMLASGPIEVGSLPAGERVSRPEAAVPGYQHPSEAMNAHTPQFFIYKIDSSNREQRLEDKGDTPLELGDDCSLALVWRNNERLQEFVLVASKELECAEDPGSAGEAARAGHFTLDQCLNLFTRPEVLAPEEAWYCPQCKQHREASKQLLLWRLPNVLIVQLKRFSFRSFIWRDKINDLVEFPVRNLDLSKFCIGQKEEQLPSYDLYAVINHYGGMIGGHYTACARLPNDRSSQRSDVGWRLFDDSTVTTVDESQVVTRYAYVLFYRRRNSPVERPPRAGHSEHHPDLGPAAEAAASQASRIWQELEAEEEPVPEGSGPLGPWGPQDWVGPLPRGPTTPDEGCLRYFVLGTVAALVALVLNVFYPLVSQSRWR
In short: (§1)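 Labelled DUBs from HEK293T lysate were NeutrAvidin-enriched, digested with LysC and trypsin, and run by diaPASEF LC-MS/MS. Before that, each 495 µg sample in Tris/CHAPS/IGEPAL buffer with protease inhibitors was treated in triplicate with fragment at 200 µM or vehicle for 3 h, then with Biotin-Ahx-Ub-VS at 0.5 µM final for 1 h. Values are average log2 ratios of fragment over vehicle by unpaired t-test, based on global-median-normalised Spectronaut label-free quantities from proteins with ≥2 unique peptides.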

[2] = biological target: T2, USP22 (UniProt Q9UPT9)
T2 sequence (whole entry): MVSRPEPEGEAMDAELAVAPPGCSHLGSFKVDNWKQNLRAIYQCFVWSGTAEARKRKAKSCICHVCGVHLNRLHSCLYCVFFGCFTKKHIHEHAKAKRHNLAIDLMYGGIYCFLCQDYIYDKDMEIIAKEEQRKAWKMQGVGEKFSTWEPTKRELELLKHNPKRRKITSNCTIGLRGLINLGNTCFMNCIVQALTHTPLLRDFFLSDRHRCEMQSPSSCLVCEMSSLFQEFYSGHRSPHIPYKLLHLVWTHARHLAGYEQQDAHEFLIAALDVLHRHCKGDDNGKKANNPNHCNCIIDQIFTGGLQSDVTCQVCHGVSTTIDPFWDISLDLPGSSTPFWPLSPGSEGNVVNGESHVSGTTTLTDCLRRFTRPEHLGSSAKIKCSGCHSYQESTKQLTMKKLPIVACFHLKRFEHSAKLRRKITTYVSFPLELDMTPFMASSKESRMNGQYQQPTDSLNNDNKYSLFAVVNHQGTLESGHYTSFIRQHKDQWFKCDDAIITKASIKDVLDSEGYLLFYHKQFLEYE
In short: as §1

[3] = biological target: USP24 (UniProt Q9UPU5)
In short: as §1

[4] = biological target: T3, USP25 (UniProt Q9UHP3)
T3 sequence (whole entry): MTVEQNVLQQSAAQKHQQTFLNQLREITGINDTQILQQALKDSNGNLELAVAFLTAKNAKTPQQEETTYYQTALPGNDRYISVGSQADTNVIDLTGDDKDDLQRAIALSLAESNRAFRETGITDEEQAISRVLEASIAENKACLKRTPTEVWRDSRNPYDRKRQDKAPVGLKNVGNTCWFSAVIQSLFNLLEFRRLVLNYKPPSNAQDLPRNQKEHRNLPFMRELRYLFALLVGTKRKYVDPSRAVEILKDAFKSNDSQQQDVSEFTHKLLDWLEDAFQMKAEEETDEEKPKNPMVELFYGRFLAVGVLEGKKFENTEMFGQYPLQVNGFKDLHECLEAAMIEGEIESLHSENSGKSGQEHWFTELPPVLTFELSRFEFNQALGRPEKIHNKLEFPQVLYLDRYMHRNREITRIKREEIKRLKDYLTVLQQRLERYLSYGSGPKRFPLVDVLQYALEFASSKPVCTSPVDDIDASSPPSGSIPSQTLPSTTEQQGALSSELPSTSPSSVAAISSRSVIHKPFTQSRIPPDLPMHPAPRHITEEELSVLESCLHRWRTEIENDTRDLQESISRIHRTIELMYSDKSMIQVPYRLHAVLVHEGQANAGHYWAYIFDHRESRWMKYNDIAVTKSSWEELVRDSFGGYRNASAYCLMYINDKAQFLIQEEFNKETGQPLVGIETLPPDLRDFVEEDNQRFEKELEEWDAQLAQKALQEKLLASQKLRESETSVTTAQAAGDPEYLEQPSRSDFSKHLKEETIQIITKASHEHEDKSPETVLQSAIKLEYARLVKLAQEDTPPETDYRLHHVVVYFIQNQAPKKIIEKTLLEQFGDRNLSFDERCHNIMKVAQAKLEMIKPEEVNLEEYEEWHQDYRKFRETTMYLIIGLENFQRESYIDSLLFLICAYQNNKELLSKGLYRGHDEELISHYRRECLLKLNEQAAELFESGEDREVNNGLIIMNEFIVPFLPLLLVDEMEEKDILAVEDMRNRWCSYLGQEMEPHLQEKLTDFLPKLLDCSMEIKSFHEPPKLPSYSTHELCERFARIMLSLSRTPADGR
In short: as §1

[5] = biological target: T4, USP28 (UniProt Q96RU2)
T4 sequence (whole entry): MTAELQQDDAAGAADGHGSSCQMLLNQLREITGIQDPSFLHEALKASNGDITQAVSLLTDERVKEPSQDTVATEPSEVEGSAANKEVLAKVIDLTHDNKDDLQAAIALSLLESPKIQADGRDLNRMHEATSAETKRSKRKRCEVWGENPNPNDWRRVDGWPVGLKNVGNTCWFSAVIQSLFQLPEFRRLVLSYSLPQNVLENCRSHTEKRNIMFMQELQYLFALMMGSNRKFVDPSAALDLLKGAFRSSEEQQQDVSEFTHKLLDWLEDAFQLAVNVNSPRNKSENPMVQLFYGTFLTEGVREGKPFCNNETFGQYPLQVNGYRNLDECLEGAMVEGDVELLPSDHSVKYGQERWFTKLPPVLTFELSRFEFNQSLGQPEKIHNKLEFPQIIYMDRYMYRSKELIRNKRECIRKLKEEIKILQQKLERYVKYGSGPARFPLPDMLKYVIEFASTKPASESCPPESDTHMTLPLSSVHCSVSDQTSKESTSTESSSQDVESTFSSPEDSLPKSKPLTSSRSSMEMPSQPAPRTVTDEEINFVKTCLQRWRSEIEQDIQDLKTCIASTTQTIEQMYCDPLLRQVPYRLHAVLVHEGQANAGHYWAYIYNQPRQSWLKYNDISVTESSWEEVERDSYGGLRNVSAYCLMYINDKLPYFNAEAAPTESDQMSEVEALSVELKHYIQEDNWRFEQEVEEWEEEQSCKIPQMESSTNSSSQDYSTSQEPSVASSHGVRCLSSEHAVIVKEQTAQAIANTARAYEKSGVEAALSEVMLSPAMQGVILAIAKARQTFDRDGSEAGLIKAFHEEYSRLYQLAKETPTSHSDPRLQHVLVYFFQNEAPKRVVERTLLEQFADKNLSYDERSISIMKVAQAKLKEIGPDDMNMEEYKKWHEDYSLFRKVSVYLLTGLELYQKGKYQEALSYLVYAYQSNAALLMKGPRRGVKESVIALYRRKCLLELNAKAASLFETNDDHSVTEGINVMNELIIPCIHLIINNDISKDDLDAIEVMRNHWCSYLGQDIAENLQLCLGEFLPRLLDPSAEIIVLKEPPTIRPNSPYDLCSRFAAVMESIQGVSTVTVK
In short: as §1

Chain of USP24 (Q9UPU5 whole entry): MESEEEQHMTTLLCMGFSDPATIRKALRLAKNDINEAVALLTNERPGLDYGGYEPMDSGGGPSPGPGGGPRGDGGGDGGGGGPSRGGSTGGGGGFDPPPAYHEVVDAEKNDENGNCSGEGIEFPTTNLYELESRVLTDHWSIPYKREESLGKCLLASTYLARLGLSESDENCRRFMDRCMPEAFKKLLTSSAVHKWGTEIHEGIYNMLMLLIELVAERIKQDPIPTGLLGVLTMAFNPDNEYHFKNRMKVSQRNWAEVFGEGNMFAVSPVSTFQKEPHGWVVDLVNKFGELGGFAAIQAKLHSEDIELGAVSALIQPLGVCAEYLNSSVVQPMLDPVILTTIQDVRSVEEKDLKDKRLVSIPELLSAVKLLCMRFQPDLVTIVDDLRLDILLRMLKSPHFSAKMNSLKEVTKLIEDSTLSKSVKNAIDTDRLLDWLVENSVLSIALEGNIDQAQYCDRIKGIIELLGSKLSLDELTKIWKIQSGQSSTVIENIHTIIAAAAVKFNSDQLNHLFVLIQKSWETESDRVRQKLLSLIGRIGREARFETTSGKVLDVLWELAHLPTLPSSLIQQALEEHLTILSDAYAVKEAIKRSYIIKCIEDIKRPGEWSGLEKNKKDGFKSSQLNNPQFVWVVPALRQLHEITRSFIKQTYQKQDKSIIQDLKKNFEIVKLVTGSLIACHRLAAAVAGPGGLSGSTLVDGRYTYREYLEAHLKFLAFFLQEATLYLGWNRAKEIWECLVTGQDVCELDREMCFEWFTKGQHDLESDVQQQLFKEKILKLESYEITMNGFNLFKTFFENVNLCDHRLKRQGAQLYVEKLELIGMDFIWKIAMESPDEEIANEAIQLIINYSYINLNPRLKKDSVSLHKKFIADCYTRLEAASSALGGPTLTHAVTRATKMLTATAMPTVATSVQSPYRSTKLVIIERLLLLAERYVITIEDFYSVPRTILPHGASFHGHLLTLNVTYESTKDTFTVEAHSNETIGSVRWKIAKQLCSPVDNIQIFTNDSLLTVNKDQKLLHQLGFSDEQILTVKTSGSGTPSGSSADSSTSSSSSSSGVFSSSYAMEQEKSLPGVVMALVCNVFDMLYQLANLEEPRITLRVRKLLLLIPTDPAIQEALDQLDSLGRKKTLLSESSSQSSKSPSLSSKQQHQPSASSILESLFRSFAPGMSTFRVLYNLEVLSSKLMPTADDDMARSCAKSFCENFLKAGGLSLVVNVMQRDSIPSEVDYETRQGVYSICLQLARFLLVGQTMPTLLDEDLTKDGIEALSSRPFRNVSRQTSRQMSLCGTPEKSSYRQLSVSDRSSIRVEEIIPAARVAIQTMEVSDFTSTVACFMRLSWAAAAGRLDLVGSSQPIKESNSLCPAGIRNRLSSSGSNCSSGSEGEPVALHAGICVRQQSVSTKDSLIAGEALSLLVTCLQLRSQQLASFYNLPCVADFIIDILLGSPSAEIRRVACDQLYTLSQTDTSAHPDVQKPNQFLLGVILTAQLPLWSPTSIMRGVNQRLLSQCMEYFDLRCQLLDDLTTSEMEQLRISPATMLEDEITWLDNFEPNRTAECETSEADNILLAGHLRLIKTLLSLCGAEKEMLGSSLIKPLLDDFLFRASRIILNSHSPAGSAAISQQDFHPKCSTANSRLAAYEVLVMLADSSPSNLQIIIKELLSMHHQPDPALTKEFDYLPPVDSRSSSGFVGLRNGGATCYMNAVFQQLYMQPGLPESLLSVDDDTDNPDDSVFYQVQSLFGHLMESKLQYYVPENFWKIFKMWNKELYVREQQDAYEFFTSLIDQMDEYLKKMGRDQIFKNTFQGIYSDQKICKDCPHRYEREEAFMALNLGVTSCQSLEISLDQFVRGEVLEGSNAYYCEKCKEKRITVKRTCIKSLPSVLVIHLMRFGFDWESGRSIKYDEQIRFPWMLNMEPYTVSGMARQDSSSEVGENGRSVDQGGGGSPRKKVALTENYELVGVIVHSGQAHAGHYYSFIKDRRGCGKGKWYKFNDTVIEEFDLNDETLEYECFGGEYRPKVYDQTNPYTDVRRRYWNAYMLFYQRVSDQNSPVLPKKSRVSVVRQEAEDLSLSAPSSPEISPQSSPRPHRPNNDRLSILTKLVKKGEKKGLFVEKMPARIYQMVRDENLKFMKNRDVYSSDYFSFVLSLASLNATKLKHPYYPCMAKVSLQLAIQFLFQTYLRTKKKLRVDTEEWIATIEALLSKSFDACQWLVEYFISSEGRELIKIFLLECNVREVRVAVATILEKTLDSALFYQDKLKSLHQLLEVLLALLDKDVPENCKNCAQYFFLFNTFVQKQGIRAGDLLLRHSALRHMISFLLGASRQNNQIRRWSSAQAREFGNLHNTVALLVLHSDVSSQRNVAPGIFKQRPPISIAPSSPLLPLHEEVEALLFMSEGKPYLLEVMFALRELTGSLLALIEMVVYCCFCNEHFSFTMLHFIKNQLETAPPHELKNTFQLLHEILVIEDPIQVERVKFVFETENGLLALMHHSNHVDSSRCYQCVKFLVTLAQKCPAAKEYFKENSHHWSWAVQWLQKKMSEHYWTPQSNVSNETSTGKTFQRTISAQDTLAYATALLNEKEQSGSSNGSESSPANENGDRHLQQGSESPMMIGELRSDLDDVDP

O=C(CCl)N1CCc2sccc2C1
log2 ratio of Biotin-Ahx-Ub-VS probe labelling [1]: -1.19 (active) | log2 ratio of Biotin-Ahx-Ub-VS probe labelling [2]: -0.23 | log2 ratio of Biotin-Ahx-Ub-VS probe labelling [3]: -1.31 (active) | log2 ratio of Biotin-Ahx-Ub-VS probe labelling [4]: -1.13 (active) | log2 ratio of Biotin-Ahx-Ub-VS probe labelling [5]: -0.791
